Measurements taken from PubChem BioAssay AID1347131 (National Center for Advancing Translational Sciences (NCATS), 2019).
Among all 410,000 compounds or so, about 2,000 (0.49%) were called active. Another 8% or so got no clear call; they are omitted. Calls come from the whole dose curve; tested in HEK293 reporter line. Shown is part of a subset that was picked to be rich in actives.

Test: qHTS Assay for Foot and Mouth Disease Virus Antivirals: Primary Screen against the MLPCN compound library; note: nearly all actives have a fitted effect of over 55% in size
Settings: FMDV antiviral cell-based qHTS; series mostly up to 57.9 µM; activity, negative = inhibition: at the top concentration
Potency is the fitted concentration of half-maximal effect.

Row | Compound | activity, negative = inhibition | Potency
1 | O=C1CCCN2N=C(SCC(=O)Nc3ccc(OC(F)(F)F)cc3)SC2=N1 | -31% (inactive) | 
2 | CCc1ccc(C(=O)C[n+]2cccc3cc(OC)ccc32)cc1 |  | 8.91 µM (active)
3 | O=C(Oc1cccc(/C=N/Nc2nc(N3CCOCC3)nc(N3CCOCC3)n2)c1)c1ccco1 | -35.2% (inactive) | 
4 | CC(C)(C)OC(=O)CNC(=O)c1[nH]cnc1C(=O)N[C@@H](CCCCNC(=O)OC(C)(C)C)C(=O)OC(C)(C)C | -33.6% (inactive) | 
5 | COC1=CC(=O)c2ccccc2C1=O | -46.7% (inactive) | 
6 | COc1ccc(CN(C(=O)c2oc3cc(C)ccc3c2C)C2CCS(=O)(=O)C2)cc1OC (stereo not given) | -30.8% (inactive) | 
7 | CCn1c(=O)c(C(=O)NCc2ccc(OC)c(OC)c2)c(O)c2ccccc21 | -36.9% (inactive) | 
8 | C[C@H]1CN([C@@H](C)CO)C(=O)c2cc(NC(=O)C3CCCCC3)ccc2O[C@H]1CN(C)Cc1ccc(-c2ccccc2)cc1 | -33.5% (inactive) | 
9 | COc1cccc(-c2sc3ccc(OC)cc3c2-c2ccc(OCCN3CCCC3)cc2)c1 | -31.7% (inactive) | 
10 | O=C1/C(=C/c2ccc(O)c([N+](=O)[O-])c2)SC(=S)N1Cc1ccccc1 | -35% (inactive) | 
11 | O=C(NNC(=O)c1ccc2c(=O)n3c(nc2c1)CCC3)c1cccc(Cl)c1 | -31.4% (inactive) | 
12 | CCOC(=O)c1ccccc1NC(=O)CN1CCC(n2nnc3cc(C(F)(F)F)ccc32)CC1 | -33.7% (inactive) | 
13 | CC1CC(=O)N(c2ccc(NCCc3ccc(O)cc3)c([N+](=O)[O-])c2)C1=O (stereo not given) |  | 25.1 µM (active)
14 | O=C(Nc1nc(-c2ccc(S(=O)(=O)N3CCCC3)cc2)cs1)C1COc2ccccc2O1 (stereo not given) | -34.4% (inactive) | 
15 | CCCCCn1nc(C(=O)OCC(=O)c2c(N)n(C)c(=O)n(C)c2=O)c2ccccc2c1=O | -32.9% (inactive) | 
16 | O=C(C1=C[C@H](c2ccc3c(c2)OCO3)C[C@H](OCc2ccc(CO)cc2)O1)N1CCN(Cc2ccc3c(c2)OCO3)CC1 | -38% (inactive) | 
17 | CSc1ccc(/C=C/c2nc3ccccc3n2S(=O)(=O)c2ccc(F)c(C)c2)cc1 |  | 20 µM (active)
18 | CC(C)c1cccc(C(C)C)c1NC(=O)CNCC(O)c1ccccc1 (stereo not given) | -30.4% (inactive) | 
19 | O=C(C1COc2ccccc2O1)N1CCN(S(=O)(=O)c2ccccc2)CC1 (stereo not given) | -32.6% (inactive) | 
20 | CCOC(=O)c1cn[nH]c1NC(=S)Nc1ccc(OC)cc1 |  | 17.8 µM (active)
21 | O=C(CCS(=O)(=O)c1ccccc1)Nc1ccccc1-c1nc2ccccc2s1 | -30.5% (inactive) | 
22 | Cc1cc(C(=O)C(=O)N(C)C)c(C)n1-c1ccc([N+](=O)[O-])cc1 | -31.5% (inactive) | 
23 | CCOc1ccc(-n2c(SCc3nc(-c4ccc(OC)cc4)no3)nnc2-c2ccncc2)cc1 | -39.4% (inactive) | 
24 | O=C(COc1ccc(F)cc1)Nc1ccc2nc(SCC(=O)N3CCc4ccccc43)sc2c1 | -35.2% (inactive) | 
25 | Nc1nonc1-n1nnc(C(=O)N/N=C/c2ccc(O)cc2)c1COc1ccc(F)cc1 | -32.2% (inactive) | 

Row | Compound | activity, negative = inhibition | Potency
26 | CC1CN(S(=O)(=O)c2ccc(C(=O)Nc3ccccc3F)cc2)CC(C)O1 (stereo not given) | -34.4% (inactive) | 
27 | Cc1ccccc1C(=O)N(Cc1nc(-c2ccc(Cl)cc2)no1)C(C)C | -30.6% (inactive) | 
28 | CC(C)c1cc(Br)ccc1OCCCN1C(=O)NC(C)(C)C1=O |  | 28.2 µM (active)
29 | O=C(CCCCCN1C(=O)c2ccccc2C1=O)Nc1cccc(O)c1 | -35.8% (inactive) | 
30 | NC(=O)[C@@H]1CC2(CC(c3cccc(NC(=O)CC(c4ccccc4)c4ccccc4)c3)=NO2)CN1C(=O)COc1ccc(Cl)cc1 (stereo not given in full) | -32.3% (inactive) | 
31 | COc1ccc(Oc2ncc3nc(-c4ccccc4)c(=O)n(CCC#N)c3n2)cc1 | -39% (inactive) | 
32 | Cc1ccc(Nc2c(C(C)C)c(C)c(C#N)c3nc4ccccc4n23)cc1 | -30.2% (inactive) | 
33 | CC1(C)NC(=O)N(CCCCOc2ccc3c(c2)CCC3)C1=O | -30.3% (inactive) | 
34 | COc1cc(NC(=O)Cc2ccc(S(=O)(=O)N3CCOCC3)s2)c(OC)cc1Cl | -38.1% (inactive) | 
35 | CCCN1C(=O)c2cc(C(=O)Nc3ccccc3OC)ccc2C1Nc1ccccc1OC (stereo not given) | -38.9% (inactive) | 
36 | CCc1nnc(NC(=O)c2cccc(C(=O)Nc3nnc(CC)s3)n2)s1 | -20% (inactive) | 
37 | Cc1ccc(N2C(=O)CC(N3CCN/C3=C3\CC/C(=C\c4ccccc4)C3=O)C2=O)cc1 (stereo not given) | -34.8% (inactive) | 
38 | O=C(Nc1ccccc1Cc1ccccc1)c1ccccc1NS(=O)(=O)c1ccc(Cl)s1 | -37.5% (inactive) | 
39 | CCN(CC)CCNC(=O)COc1ccc(OC)cc1 | -21.5% (inactive) | 
40 | O=C(Nc1ccc(NC(=O)c2cc3ccccc3o2)cc1)c1ccc2c(c1)OCCO2 | -26.3% (inactive) | 
41 | Cc1cc(NC(=O)c2ccc(N(C)S(=O)(=O)c3ccccc3)cc2)no1 | -30.5% (inactive) | 
42 | Cc1ccc(S(=O)(=O)N/N=C/c2ccc(OCC(=O)N3CCOCC3)cc2)cc1 | 121% (inactive) | 
43 | COc1ccc(CC(=O)Nc2nc(-c3ccc(OC)c(OC)c3)cs2)cc1OC | -36.1% (inactive) | 
44 | Cc1ccccc1CN1CCc2nc(N3CCN(c4ccccn4)CC3)ncc2C1 |  | 15.8 µM (active)
45 | Cc1ccc2nc(/C(C#N)=C/c3ccc(-c4cccc(Cl)c4)o3)[nH]c2c1 | -32.1% (inactive) | 
46 | Cc1ccc2c(c1)Cc1nc3ccccc3nc1-2 |  | 14.1 µM (active)
47 | CCCNC(=O)c1ccc(-c2nc3ccccc3s2)s1 |  | 14.1 µM (active)
48 | COc1ccc(C(=O)Nc2nc3ccccc3s2)c(OC)c1 | -99.7% (inactive) | 
49 | Cc1sc(NC(=O)c2ccccc2)c(C(=O)c2ccccc2)c1C | -34% (inactive) | 
50 | COc1ccc(NC(=O)Nc2c(O)ccc3ccccc23)cc1 | 132% (inactive) | 

Row | Compound | activity, negative = inhibition | Potency
51 | CCC(C)NC(=O)c1cc(-c2ccccc2O)on1 (stereo not given) | 106% (inactive) | 
52 | N#CC1=C(N)C(C#N)(C#N)C(c2cccnc2)C2CN(C(=O)OCc3ccccc3)CC=C12 (stereo not given) |  | 22.4 µM (active)
53 | C=CCn1c(SCC(=O)Nc2cccnc2Cl)nnc1-c1ccccc1F | -44.1% (inactive) | 
54 | Cc1cc(C(=O)CSc2nc3ccccc3[nH]2)c(C)n1Cc1ccco1 |  | 11.2 µM (active)
55 | CCc1ccc(NC(=O)c2sc3nc(C)nc(N4CCN(c5ccccn5)CC4)c3c2C)cc1 | -84.8% (inactive) | 
56 | Cc1ccc(-n2ncc3c(N4CCCCC4)ncnc32)cc1 | -57.3% (inactive) | 
57 | COc1cccc(-n2cnc3scc(-c4cccs4)c3c2=O)c1 | -33.2% (inactive) | 
58 | C=C1C(C)C2C(Cc3ccccc3)NC(=O)C23OC(=O)/C=C/C(O)CCCC(C)C/C=C/C3C1O (stereo not given) | -34.8% (inactive) | 
59 | CC(C)(C)OC(=O)N1CCC(c2c(C(=O)N3CCN(Cc4ccccc4)CC3)cnn2-c2ccc(Cl)cc2)CC1 | -34% (inactive) | 
60 | COC(=O)c1[nH]c2cc(OC)ccc2c1NC(=O)CN1CCN(c2cccc(C)c2)C(C)C1 (stereo not given) | -40.9% (inactive) | 
61 | CS(=O)(=O)c1ccc(C(=O)OCC(=O)NCc2cccs2)cc1[N+](=O)[O-] |  | 25.1 µM (active)
62 | O=C(O)c1ccnc(Cl)c1 | -30.7% (inactive) | 
63 | O=C(Nc1ccccc1)N1CCCN(c2ccc(C(F)(F)F)cn2)CC1 | -41% (inactive) | 
64 | Cc1ccc(S(=O)(=O)N(C)CCCC(=O)N2CCN(c3ccccn3)CC2)cc1 |  | 22.4 µM (active)
65 | CCOc1ccc(C=NNC(=O)c2cccc3ccccc23)cc1OCC | -38.1% (inactive) | 
66 | CC(C)CNc1nc2c(c(=O)n(C)c(=O)n2C)n1Cc1cccc(Br)c1 | -39.6% (inactive) | 
67 | CSc1ccc(NC(=O)N2CC=C(n3c(=O)[nH]c4ccccc43)CC2)cc1 | -19.7% (inactive) | 
68 | CN(c1ccccc1)S(=O)(=O)c1ccc(C(=O)NCCc2ccc(F)cc2)cc1 | -32.5% (inactive) | 
69 | Cc1ccccc1OCc1n(CC(=O)OC2CC(C)CCC2C(C)C)c2ccccc2[n+]1C (stereo not given) |  | 17.8 µM (active)
70 | CN(C)c1ccc(C(=O)N2CCCC(CCC(=O)N3CCN(c4ccccn4)CC3)C2)cc1 (stereo not given) | -31.5% (inactive) | 
71 | O=S(=O)(c1ccc(Cl)cc1)c1nnn2c1nc(NC1CCCCC1)c1sccc12 | -30.8% (inactive) | 
72 | CC(C(=O)Nc1ccccc1-c1ccccc1)N(C)Cc1nc2ccccc2c(=O)[nH]1 (stereo not given) | -32.1% (inactive) | 
73 | CC(=O)Nc1ccc(S(=O)(=O)Nc2nc3ccc(C)cc3s2)cc1 | 108% (inactive) | 
74 | COc1ccc(-c2nsc3c(N4CCCC4)ncnc23)cc1 |  | 22.4 µM (active)
75 | O=C1CC(c2ccco2)CC(O)=C1C=NCCN1CCN(C(=O)Nc2ccc(Cl)cc2)CC1 (stereo not given) | -33.6% (inactive) | 

Row | Compound | activity, negative = inhibition | Potency
76 | Cc1onc(-c2ccc3c(c2)OCO3)c1-c1ccc2[nH]ccc2c1 | -30.6% (inactive) | 
77 | C[C@H](NC(=O)c1ccc(C(C)(C)C)cc1)C(=O)N1CCN(C/C=C/c2ccccc2)CC1 | -40.1% (inactive) | 
78 | CCCc1nn2cc(-c3ccc(C)c(C)c3)nc2s1 |  | 14.1 µM (active)
79 | CC(C)Oc1ccc(CN2CCC2(C)C(=O)Nc2cccc(Oc3ccccc3)c2)cc1 (stereo not given) | -33.4% (inactive) | 
80 | Cc1[nH]c2ccccc2c1C(=O)CN1C(=O)C(=O)N(CCC2=CCCCC2)C1=O | -31.7% (inactive) | 
81 | CC(=O)c1sc(NC(=O)c2cc(-c3ccccc3)nn2-c2ccccc2)nc1C | -34.9% (inactive) | 
82 | O=C(N/N=C/c1cccs1)C(O)c1ccccc1 (stereo not given) | 110% (inactive) | 
83 | NC(=O)COc1ccccc1/C=C1/SC(=O)N(CC(=O)N2CCc3ccccc3C2)C1=O | -38% (inactive) | 
84 | Fc1ccc(-c2noc(-c3ccc4c(c3)CCO4)n2)cc1 |  | 12.6 µM (active)
85 | NC(=O)c1cccn(Cc2ccc(C(F)(F)F)cc2)c1=O | -36.5% (inactive) | 
86 | CCc1cc(=O)[nH]c(SCc2nc(-c3ccc(C(F)(F)F)cc3)no2)n1 | -32.9% (inactive) | 
87 | CCOC(=O)[C@H]1[C@H]2COc3ccccc3[C@@H]2N2C(=O)c3ccc(Cl)cc3NC(=O)[C@@]12C | -37.3% (inactive) | 
88 | O=C(Nc1ccc2nc3n(c(=O)c2c1)CCCCC3)c1cccc(C(F)(F)F)c1 | -36.3% (inactive) | 
89 | c1ccc(-c2nc3ccccn3c2-c2ccccc2)cc1 | -28.6% (inactive) | 
90 | COc1ccccc1S(=O)(=O)Cc1ccc(C(=O)NCc2ccc3c(c2)OCO3)o1 | -32.7% (inactive) | 
91 | O=C(Nc1cccc(Cl)c1N1CCOCC1)c1cc([N+](=O)[O-])ccc1N1CCOCC1 | -37.2% (inactive) | 
92 | COc1ccc(Cl)cc1NC(=O)CCCS(=O)(=O)c1nc(-c2ccc(OC)c(OC)c2)cc(C(F)(F)F)n1 |  | 28.2 µM (active)
93 | Cc1ccc(-c2noc(-c3ccc(N4CCCCC4)c([N+](=O)[O-])c3)n2)cc1 | -32.2% (inactive) | 
94 | Cc1cc2nc(N3C(=O)CNC3=S)sc2cc1C |  | 20 µM (active)
95 | O=C(CSc1nc(=O)n(CCN2CCOCC2)c2c1CCC2)Nc1ccc(OC(F)(F)F)cc1 | -40.8% (inactive) | 
96 | O=C(c1cc(-c2ccc(Cl)cc2Cl)on1)N1CCCC1 |  | 12.6 µM (active)
97 | Cc1cc(OCCCCN2C(=O)NC(C)(C)C2=O)cc(C)c1Cl | -34.5% (inactive) | 
98 | Nc1cc(C(=O)OCC(=O)NCCNC(=O)COC(=O)c2ccc(Cl)c(N)c2)ccc1Cl | -32.3% (inactive) | 
99 | O=c1[nH]c(SCc2ccccc2Cl)nc2c1cnn2-c1ccccc1 | -30.8% (inactive) | 
100 | CCN1CCN(c2cc(-c3ccccc3)nc3cc(-c4cccc(F)c4)nn23)CC1 | -31.5% (inactive) | 
